Results as given in PubChem BioAssay AID1159580 (chemical genetic matrix, 2015).
About 2,000 (36%) of roughly 5,500 compounds were called active. Inconclusive results (about 18%) are left out. Cut-off read from the data, not from the text of the source: active = normalized growth mostly below about 0.91 (no sharp cut-off); inconclusive = no clear call, values can overlap the other calls; inactive = mostly above about 0.92. The list shows a part of the results.

Experiment: chemical genetic growth profiling, strain panel (AID 1159580);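 note: tested at 20 µM; growth read once vehicle control cultures reached saturation at 30 °C; 1 = growth at the plate median or of vehicle wells; lower values mean less growth of the strain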
Conditions: growth OD

Measured: normalized growth

O=C(O)c1cc(=O)c2cccc(O)c2[nH]1
inactive: S. cerevisiae deletion strains, locus YJR075W, strain HOC1, stronger effect = lower value 0.974 | S. cerevisiae deletion strains, locus YKL009W, strain mrt4, stronger effect = lower value 0.965 | S. cerevisiae deletion strains, locus YKL068W, stronger effect = lower value 0.976 | S. cerevisiae deletion strains, locus YKL085W, strain MDH1 (second series), stronger effect = lower value 0.964 | S. cerevisiae deletion strains, locus YKL085W, strain MDH1, stronger effect = lower value 0.964 | S. cerevisiae deletion strains, locus YKL160W, strain elf1, stronger effect = lower value 1.05 | S. cerevisiae deletion strains, locus YKL190W, strain CNB1, stronger effect = lower value 0.982 | S. cerevisiae deletion strains, locus YKR001C, strain vps1, stronger effect = lower value 1 | S. cerevisiae deletion strains, locus YKR026C, strain gcn3, stronger effect = lower value 1.01 | S. cerevisiae deletion strains, locus YKR091W, strain srl3, stronger effect = lower value 1.01 | S. cerevisiae deletion strains, locus YLL001W, strain dnm1, stronger effect = lower value 1.02 | S. cerevisiae deletion strains, locus YLL026W, stronger effect = lower value 1.02 | S. cerevisiae deletion strains, locus YLL041C, strain sdh2, stronger effect = lower value 1 | S. cerevisiae deletion strains, locus YLR027C, strain aat2, stronger effect = lower value 0.996 | S. cerevisiae deletion strains, locus YLR039C, strain RIC1, stronger effect = lower value 0.968 | S. cerevisiae deletion strains, locus YLR058C, strain SHM2, stronger effect = lower value 0.987 | S. cerevisiae deletion strains, locus YLR102C, strain apc9, stronger effect = lower value 0.979 | S. cerevisiae deletion strains, locus YLR113W, strain HOG1, stronger effect = lower value 0.99 | S. cerevisiae deletion strains, locus YLR221C, strain rsa3, stronger effect = lower value 0.995 | S. cerevisiae deletion strains, locus YLR258W, strain gsy2, stronger effect = lower value 1.03 | S. cerevisiae deletion strains, locus YLR262C, strain YPT6 (second series), stronger effect = lower value 1.01 | S. cerevisiae deletion strains, locus YLR262C, strain YPT6, stronger effect = lower value 0.971 | S. cerevisiae deletion strains, locus YLR268W, strain sec22, stronger effect = lower value 0.916 | S. cerevisiae deletion strains, locus YLR320W, strain mms22, stronger effect = lower value 1.01 | S. cerevisiae deletion strains, locus YLR330W, strain CHS5, stronger effect = lower value 0.991 | S. cerevisiae deletion strains, locus YLR342W, strain FKS1 (second series), stronger effect = lower value 1.08 | S. cerevisiae deletion strains, locus YLR342W, strain FKS1, stronger effect = lower value 1.02 | S. cerevisiae deletion strains, locus YLR357W, strain rsc2, stronger effect = lower value 1.05 | S. cerevisiae deletion strains, locus YLR370C, strain arc18, stronger effect = lower value 1.04 | S. cerevisiae deletion strains, locus YLR371W, strain rom2, stronger effect = lower value 0.98 | S. cerevisiae deletion strains, locus YLR384C, strain iki3, stronger effect = lower value 1.02 | S. cerevisiae deletion strains, locus YLR418C, strain cdc73, stronger effect = lower value 1.03 | S. cerevisiae deletion strains, locus YML016C, strain PPZ1, stronger effect = lower value 1 | S. cerevisiae deletion strains, locus YML032C, strain rad52, stronger effect = lower value 0.961 | S. cerevisiae deletion strains, locus YML120C, strain ndi1, stronger effect = lower value 1.01 | S. cerevisiae deletion strains, locus YML124C, strain tub3, stronger effect = lower value 0.977 | S. cerevisiae deletion strains, locus YMR058W, strain fet3, stronger effect = lower value 1.02 | S. cerevisiae deletion strains, locus YMR078C, strain ctf18, stronger effect = lower value 0.991 | S. cerevisiae deletion strains, locus YMR125W, strain sto1, stronger effect = lower value 1.02 | S. cerevisiae deletion strains, locus YMR129W, stronger effect = lower value 1.02 | S. cerevisiae deletion strains, locus YMR205C, strain PFK2, stronger effect = lower value 1.02 | S. cerevisiae deletion strains, locus YMR223W, strain ubp8, stronger effect = lower value 1.03 | S. cerevisiae deletion strains, locus YMR231W, strain pep5, stronger effect = lower value 1.01 | S. cerevisiae deletion strains, locus YMR263W, strain SAP30, stronger effect = lower value 0.975 | S. cerevisiae deletion strains, locus YMR307W, strain GAS1, stronger effect = lower value 1.09 | S. cerevisiae deletion strains, locus YNL067W, strain RPL9B, stronger effect = lower value 0.967 | S. cerevisiae deletion strains, locus YNL071W, strain lat1, stronger effect = lower value 1.02 | S. cerevisiae deletion strains, locus YNL128W, strain TEP1, stronger effect = lower value 0.983 | S. cerevisiae deletion strains, locus YNL153C, strain GIM3, stronger effect = lower value 0.97 | S. cerevisiae deletion strains, locus YNL183C, strain NPR1, stronger effect = lower value 0.917 | S. cerevisiae deletion strains, locus YNL209W, strain ssb2, stronger effect = lower value 0.999 | S. cerevisiae deletion strains, locus YNL233W, strain BNI4, stronger effect = lower value 0.97 | S. cerevisiae deletion strains, locus YNL248C, strain rpa49, stronger effect = lower value 1.03 | S. cerevisiae deletion strains, locus YNL250W, strain rad50, stronger effect = lower value 0.967 | S. cerevisiae deletion strains, locus YNL271C, strain bni1, stronger effect = lower value 0.976 | S. cerevisiae deletion strains, locus YNL298W, strain CLA4, stronger effect = lower value 0.987 | S. cerevisiae deletion strains, locus YNL307C, strain MCK1, stronger effect = lower value 0.981 | S. cerevisiae deletion strains, locus YNL322C, strain KRE1 (second series), stronger effect = lower value 1.03 | S. cerevisiae deletion strains, locus YNL322C, strain KRE1, stronger effect = lower value 0.984 | S. cerevisiae deletion strains, locus YNR049C, strain mso1, stronger effect = lower value 1.02 | S. cerevisiae deletion strains, locus YNR052C, strain pop2, stronger effect = lower value 1 | S. cerevisiae deletion strains, locus YOL006C, strain TOP1, stronger effect = lower value 1.02 | S. cerevisiae deletion strains, locus YOL012C, strain htz1 0.728 | S. cerevisiae deletion strains, locus YOL147C, strain pex11, stronger effect = lower value 0.985 | S. cerevisiae deletion strains, locus YOR001W, strain rrp6, stronger effect = lower value 0.956 | S. cerevisiae deletion strains, locus YOR061W, strain CKA2, stronger effect = lower value 0.992 | S. cerevisiae deletion strains, locus YOR069W, strain VPS5, stronger effect = lower value 0.991 | S. cerevisiae deletion strains, locus YOR070C, strain gyp1, stronger effect = lower value 1.02 | S. cerevisiae deletion strains, locus YOR080W, strain dia2, stronger effect = lower value 1.01 | S. cerevisiae deletion strains, locus YOR083W, strain WHI5, stronger effect = lower value 1.05 | S. cerevisiae deletion strains, locus YOR106W, strain vam3, stronger effect = lower value 1.03 | S. cerevisiae deletion strains, locus YOR136W, strain idh2, stronger effect = lower value 0.99 | S. cerevisiae deletion strains, locus YOR144C, strain elg1, stronger effect = lower value 0.99 | S. cerevisiae deletion strains, locus YOR184W, strain ser1, stronger effect = lower value 0.972 | S. cerevisiae deletion strains, locus YOR231W, strain MKK1, stronger effect = lower value 0.982 | S. cerevisiae deletion strains, locus YOR265W, strain rbl2, stronger effect = lower value 1.01 | S. cerevisiae deletion strains, locus YOR270C, strain vph1, stronger effect = lower value 0.995 | S. cerevisiae deletion strains, locus YOR290C, strain snf2, stronger effect = lower value 1.06 | S. cerevisiae deletion strains, locus YOR316C, strain cot1, stronger effect = lower value 0.966 | S. cerevisiae deletion strains, locus YPL051W, strain arl3, stronger effect = lower value 1.04 | S. cerevisiae deletion strains, locus YPL055C, strain LGE1, stronger effect = lower value 0.951 | S. cerevisiae deletion strains, locus YPL078C, strain atp4, stronger effect = lower value 1.04 | S. cerevisiae deletion strains, locus YPL106C, strain sse1, stronger effect = lower value 1.03 | S. cerevisiae deletion strains, locus YPL240C, strain hsp82, stronger effect = lower value 1.01 | S. cerevisiae deletion strains, locus YPL241C, strain CIN2, stronger effect = lower value 0.982 | S. cerevisiae deletion strains, locus YPL256C, strain CLN2, stronger effect = lower value 0.965 | S. cerevisiae deletion strains, locus YPR119W, strain clb2, stronger effect = lower value 0.987 | S. cerevisiae deletion strains, locus YPR141C, strain kar3, stronger effect = lower value 0.97 | S. cerevisiae deletion strains, locus YPR163C, strain tif3, stronger effect = lower value 0.989 | S. cerevisiae deletion strains, locus YPR167C, strain met16, stronger effect = lower value 0.973 | S. cerevisiae deletion strains, strain wtn01, stronger effect = lower value 0.995 | S. cerevisiae strains, strain wild type, stronger effect = lower value 1
